# From PubChem
# Compounds with a hit are over-represented: about 10% of the library has one in this group of screens.
# JMJD2A Tudor – JMJD2A Tudor domain (human) inhibition | AID 504339 | AlphaScreen JMJD2A-Tudor / H3K4me3 peptide binding | O75164 | Potency, µM (highest dose often 114 µM), hits mostly inhibitors | 390,000 compounds, 4.4% hits; note: nearly all actives have a fitted effect of over 50% in size
# GLS inh – blocks human kidney-isoform glutaminase activity; O94925; GLS enzymatic activity, qHTS titration; Potency, µM (doses to about 45.5 µM), hits mostly inhibitors; 410,000 compounds, 0.21% hits; AID 624170
#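 hKGA; 45 mM KH2PO4 pH 8.2 + 0.02% Tween-20; cpd via pin tool; 1 mM Gln soln; GluOx/HRP/Amplex Red; RT 30 min; fluor. t0 & final.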
# BAZ2B inh – inhibitors of human BAZ2B bromodomain | AID 504333 | Potency, µM (titrated, usually from 114 µM), hits mostly inhibitors | 360,000 compounds, 4.4% hits | AlphaScreen BAZ2B-H3K14Ac peptide displacement | Q9UIF8; note: nearly all actives have a fitted effect of over 60% in size
#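 BAZ2B 50 nM plus b-H3(5-23)K14Ac 50 nM, PBS pH 7.4/0.01% Tween-20, 30 min RT; compound added (max 110 uM), 30 min RT; streptavidin donor/Ni-chelate acceptor beads 10 ug/mL final, 20 min dark; AlphaScreen read.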
# G9a block – inhibitors of human histone lysine methyltransferase G9a; 350,000 compounds, 8.8% hits; G9a H3K9 monomethylation, AlphaScreen, 2 h; Q96KQ7; AID 504332; Potency, µM (doses to about 102 µM), usual class: inhibitors; note: nearly all actives have a fitted effect of over 75% in size
# Target sequence (Q96KQ7 913-1193 limits assumed): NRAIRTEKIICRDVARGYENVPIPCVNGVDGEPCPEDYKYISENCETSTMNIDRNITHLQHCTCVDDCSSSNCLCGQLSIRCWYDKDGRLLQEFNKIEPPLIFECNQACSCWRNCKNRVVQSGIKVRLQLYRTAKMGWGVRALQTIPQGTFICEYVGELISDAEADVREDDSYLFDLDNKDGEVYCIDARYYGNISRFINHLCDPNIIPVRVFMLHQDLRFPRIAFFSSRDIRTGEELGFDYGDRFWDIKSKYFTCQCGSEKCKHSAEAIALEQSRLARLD
#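 G9a (20 nM) preincubated 15 min RT with compounds, then 500 nM biotinylated H3K9 peptide and 20 uM SAM added; 2 h RT reaction. Monomethyl-H3K9 product detected by AlphaScreen with anti-H3K9me1 antibody, streptavidin donor and anti-rabbit IgG acceptor beads.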
# HP1b binding inh – HP1-beta chromodomain-methylated histone interaction inhibition; Potency, µM (doses to about 114 µM), usual class: inhibitors; AlphaScreen HP1-beta / biotin-H3K9me3 peptide binding; P83916; 390,000 compounds, 0.56% hits; note: nearly all actives have a fitted effect of over 70% in size
# Target sequence (P83916 whole entry, looked up): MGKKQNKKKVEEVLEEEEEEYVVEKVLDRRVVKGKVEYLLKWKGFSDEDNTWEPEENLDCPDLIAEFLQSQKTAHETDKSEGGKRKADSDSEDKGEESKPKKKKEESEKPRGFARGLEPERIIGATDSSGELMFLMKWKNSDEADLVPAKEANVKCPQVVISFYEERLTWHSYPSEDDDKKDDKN
#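 Compound inhibition of the preformed complex between 50 nM HP1-beta and 50 nM biotinylated H3K9me3 peptide was read by AlphaScreen. Buffer was PBS pH 7.4 with 0.01% Tween-20. Incubations ran 30 min at room temperature, with 10 ug/mL donor/acceptor beads.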
# Numbers stand for hits; i = inactive; ? = inconclusive; nt = not tested or not shown; ! = a repeat was not active; [ ] = dose if it differs, or a comment. Calls come from the whole dose curve; as a rule, active = well fitted curve in the direction sought with a large enough effect; inconclusive = small, poorly fitted or top-dose-only effect, or another doubt; inactive = no such curve, though single readings can be large; an effect the other way counts as inactive or inconclusive.
SMILES,JMJD2A Tudor,GLS inh,BAZ2B inh,G9a block,HP1b binding inh
O=C1OC/C(=C(/O)c2ccc(Cl)cc2)C1=O,i,i,i,40µM,i
S=c1[nH]nc(COc2ccccc2)n1-c1ccc(Cl)cc1,i,i,nt,nt,i
Cc1ccc(S(=O)(=O)N(C)C[C@@H]2Oc3ncc(Br)cc3C(=O)N([C@H](C)CO)C[C@@H]2C)cc1,nt,i,nt,nt,nt
O=C(O)C1C2C=CC(O2)C1C(=O)Nc1ccc(S(=O)(=O)Nc2ccccc2)cc1 (stereo unspecified),79µM,i,i,?,?
C=CCNc1sc(C(=O)c2cccs2)c(N)c1C#N,i,i,i,13µM,i
Cc1cccc2sc(N(CCCN(C)C)C(=O)c3ccc(S(=O)(=O)N4CCc5ccccc5C4)cc3)nc12,i,i,i,nt,i
O=C(C[C@H]1C[C@H](C(=O)N2CCCCC2)[C@@]2(CCc3ccccc3)c3[nH]c4ccc(Cl)cc4c3CCN2C1=O)NCCCn1ccnc1,35.5µM,i,nt,nt,i
Cc1ccc(OCCC(=O)Nc2ccc(S(=O)(=O)Nc3cc(C)nc(C)n3)cc2)cc1,i,i,i,i,i
CC(=O)Nc1ccc(-n2c(=O)c3ccccc3c3ccccc3c2=O)cc1,i,i,i,i,i
CCOC(=O)C1=C(O)/C(=C/c2ccc(CNC(=O)C(=O)Nc3ccc(C)cc3)o2)N=C1C,i,i,50µM,32µM,i
O=C(O/N=C\c1ccc(N2CCCCC2)c([N+](=O)[O-])c1)c1cccc(Cl)c1,?,i,?,28µM,?
CCOC(CNc1ncnc2sc(-c3ccccc3)cc12)OCC,i,i,i,i,i
COc1cccc(C(=O)Nc2sc3c(c2C#N)CCN(C(C)=O)C3)c1,i,i,nt,5µM,?
CC(C)C(C)/C=C/C(C)C1CCC2C3=CC=C4CC(O)CCC4(C)C3CCC21C (stereo unspecified),nt,nt,nt,i[2.33 µM],nt
CC12CC3(C)CC(C)(C1)CC(C(=O)Nc1nn[nH]n1)(C2)C3,50.1µM,i,?,35.5µM,i
Cc1cc(NC(=O)CSc2sc3c(O)cc(=O)[nH]c3c2C#N)ccc1Br,i,i,79µM,35µM,i
C=CCn1c2ccccc2c2n[nH]c(=S)nc21,i,i,i,10µM,i
Cc1c(Cl)ccc2c1NC(=O)[C@]21[C@@H]2C(=O)N(Cc3ccccc3)C(=O)[C@@H]2[C@@H]2CCCN21,i[11.4 µM],i,i,45µM,i
CN1Cc2c(N)cccc2C(c2ccccc2)C1 (stereo unspecified),i,i,i,14.1µM!,i
Cc1ccc(Cn2cc(S(=O)(=O)c3cccc(Cl)c3)c(=O)c3cc(F)c(N4CCCCC4)cc32)cc1,i,i,i,i,i
Cn1nc(C(=O)NCc2ccc(F)cc2)c2c1-c1ccccc1SC2,28.2µM,i,10µM,14.1µM,?
Cc1ccc(-n2c(-c3ccco3)n[nH]c2=S)cc1,22.4µM,i,i,nt,i
CN(C)c1ccc(CNC(=O)c2cc(S(=O)(=O)N3CCOCC3)cn2C)cc1,i,i,i,39.8µM,i
COc1cc(Cl)c(C)cc1NC(=O)CSC1=NCCS1,i,i,nt,nt,i
COc1ccccc1NC(=S)NN=C(C)c1ccccn1,?,i,nt,nt,?
SMILES,JMJD2A Tudor,GLS inh,BAZ2B inh,G9a block,HP1b binding inh
Cn1c(NCCCN2CCOCC2)nc2c1c(=O)n(Cc1ccc(Cl)cc1)c(=O)n2C,i,15.8µM,?,?,i
CCCCC(=O)Nc1ccc(C(=O)OCc2cc(=O)n3ccsc3n2)cc1,i,i,i,i,i
Cc1ccc(CN(C(=O)COc2ccc(C(C)C)cc2)C2CCS(=O)(=O)C2)o1 (stereo unspecified),?,i,?,?,i
CCN(CC)c1ccc(NC(=O)CSc2ccsc2[N+](=O)[O-])c(C)c1,22µM,i,32µM,?,?
COc1cc2[nH]c3c(Cl)ncnc3c2cc1OC,i,i,44.7µM,?,i
COC(=O)COc1ccc(C2Nc3c(Cl)ccc(C(=O)O)c3C3C=CCC32)cc1 (stereo unspecified),45µM,?,50µM,13µM,?
O=[N+]([O-])c1ccccc1S(=O)(=O)Oc1ccc(C(=S)N2CCOCC2)cc1,?,i,i,28µM,?
Cc1sc[n+](CC(=O)c2ccc(Br)cc2)c1C,i,i,i,i,i
COc1ccc(CC(=O)Nc2ccc(N3CCCC3)c(C)c2)cc1,?,i,?,8.9µM,?
COc1ccc(NC(=O)c2sc(=O)n(Cc3ccccc3C#N)c2C)cc1OC,nt,i,nt,nt,nt
CCOc1ccc(-c2nc(C#N)c(N3CCN(CC)CC3)o2)cc1,?,i,?,50µM,i
COc1ccc([C@H]2C[C@H](O)[C@@H](n3cc(COC(=O)c4ccccc4)nn3)CN2CC2CCCCC2)cc1,nt,i,nt,nt,nt
CCCCC(c1nnnn1C1CCCC1)N1CCN(C(=O)c2ccco2)CC1 (stereo unspecified),i,i,79µM,i[12.7 µM],i
O=C(NC1CCN(Cc2ccccc2)CC1)c1cc(S(=O)(=O)N2CCOCC2)ccc1Cl,i,i,nt,nt,i
CCOC(=O)c1c(Nc2cc(C)cc(C)c2)nnc(-c2ccccc2)c1-c1ccccc1,?,i,i,3.5µM,i
CCCCOC(=O)c1c(C)oc2c1cc(NS(=O)(=O)c1cc(OC)ccc1OC)c1ccccc12,i,i,i,i,i
COc1ccccc1N1CCN(C2CCCN(S(=O)(=O)c3cccc(Cl)c3)C2)CC1 (stereo unspecified),?,i,?,?,i
CCN(CC)CCOC(=O)c1ccc(NC(=O)c2nn(C)c3c2COc2ccccc2-3)cc1,i,i,i,i,i
C/C(=N\NC(=O)c1cccc2ccccc12)c1ccccn1,56µM,i,16µM,nt,i
CCOC(=O)N1CC=C2C(C#N)=C(N)C(C#N)(C#N)[C@H](c3ccccc3OCC)[C@H]2C1,i,i,i,i[12.7 µM],i
CN(C(=O)CCc1ccccc1F)C1CCCN(Cc2ccccc2F)C1 (stereo unspecified),10µM,?,i,i[0.501 µM],i
Cc1cc2c(s1)c1cnn(Cc3ccccc3C)c(=O)c1n2C,i,nt,nt,nt,nt
O=C(CSc1ccccc1)NCc1ccco1,i,i,i,i,i
Cc1ccc(N(C)C(=O)Cn2cc(S(=O)(=O)N3CCCC3)c(S(=O)(=O)N3CCCC3)c2)cc1,i,i,i,i,i
C[C@H](CO)N1C[C@H](C)[C@@H](CN(C)CC2CCCCC2)Oc2c(NC(=O)Cc3ccccc3)cccc2C1=O,56.2µM,i,nt,nt,i
CC1CCc2[nH]nc(C(=O)O)c2C1 (stereo unspecified),31.6µM,i,?,28.2µM,i
CCOc1ccc(-c2nc(CSCC(=O)N3CCN(c4ccc(F)cc4)CC3)c(C)o2)cc1,i,i,i,?,i
Cc1ccc(C)c(OCCCC(=O)Nc2ccccc2C(N)=O)c1,i,i,i,50.1µM,i
Cc1ccc2nc3sc(C(=O)Nc4ccc(F)cc4)cc3cc2c1,39.8µM,i,?,i[12.7 µM],i
CCC(=O)c1ccccc1OCCCCn1cncn1,5.62µM,i,28.2µM,8.91µM,?
